KB-3-1 tox = kills parental KB-3-1 adenocarcinoma cells; 400,000 compounds, 1.4% hits; Potency, µM (top dose mostly 46.1 µM), usual class: cytotoxic; KB-3-1 viability, CellTiter-Glo ATP luminescence, 72 h; AID 1347075; also: % is scaled to controls: 0 for no effect and ±100 for the full control effect; nearly all actives have a fitted effect of over 60% in size
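Parental KB-3-1 viability, qHTS format: 72 h compound exposure, 37 °C; CellTiter-Glo; media-only wells and DMSO plates as controls; concentration-effect fits on corrected data.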
HT1080NT lethal = kills 2HG-producing HT-1080-NT fibrosarcoma cells. HT-1080-NT fibrosarcoma viability, CellTiter-Glo ATP luminescence, 48 h. Potency, µM (titrated, usually from 46.1 µM), without a hit: at the top dose activity, negative = less viability, usual class: cytotoxic. 360,000 compounds, 1.6% hits;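 also: NT is the 2HG producing partner of a matched IDH1 knockdown line; 0% = DMSO-treated cells and -100% = media-only wells without cells; nearly all actives have a fitted effect of over 55% in size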
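Compounds were tested in concentration-response format on HT-1080-NT cells for 48 hours at 37 degrees C. Cell viability came from CellTiter-Glo luminescence; curves were classified by r2, response magnitude and activity.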
KB-V1 MDR tox = kills drug-selected multidrug resistant KB-V1 cells; KB-V1 MDR cells viability, CellTiter-Glo, 72 h; 400,000 compounds, 3.4% hits; Potency, µM (titrated, usually from 46.1 µM), most hits filed as cytotoxic; also: % is scaled to controls: 0 for no effect and ±100 for the full control effect; nearly all actives have a fitted effect of over 60% in size
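Readout: CellTiter-Glo luminescence, 10 min after addition. Cells: KB-V1 MDR subline, 72 h at 37 degrees C with compound. Analysis: corrected, normalized data fitted to concentration-effect curves.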
HT1080 IDH1KD tx = toxicity to HT-1080 IDH1 knockdown cells (counter line); HT-1080 IDH1 knockdown viability, ATP luminescence, 48 h; 360,000 compounds, 2% hits; AID 686971; Potency, µM (top dose mostly 46.1 µM), for inactives: at the highest dose activity, negative = toxicity, actives largely listed as cytotoxic;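 also: 0% = DMSO wells and -100% = cell-free medium wells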
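Luminescent ATP read-out (CellTiter-Glo, 10 min at room temperature) after 48 h compound exposure at 37 °C gave viability of IDH1-knockdown HT-1080 cells. Activity was normalised to DMSO and cell-free wells, then fitted as concentration-response curves.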
S2 tox = cell viability loss in ATXN counter-screen; AID 651635; Potency, µM (top dose mostly 56.7 µM), most hits filed as cytotoxic; S2 cells (HEK-293 line with an ATXN2-luciferase reporter) viability, CellTiter-Fluor protease fluorescence, 24 h; 400,000 compounds, 0.49% hits; also: nearly all actives have a fitted effect of over 40% in size
ATXN2 expr inh = inhibitors of ATXN2 expression | HEK-293 ATXN2-luciferase reporter, luminescence, 24 h | Potency, µM (highest dose often 57 µM), for inactives: at the highest dose activity change, negative = inhibition, actives largely listed as inhibitors | 360,000 compounds, 0.72% hits | AID 1745845; also: % is scaled to controls: 0 for no effect and ±100 for the full control effect; nearly all actives have a fitted effect of over 55% in size
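qHTS (up to 57 uM final) was run with 24 h compound exposure of reporter cells at 37 °C. Each well was multiplexed: SteadyGlo luminescence measured ATXN2-luciferase expression after a fluorogenic Gly-Phe-AFC viability readout (25 uM final).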
* hit, by the source's call; i = inactive; ? = inconclusive; · = no result given; [ ] = another dose, or the depositor's remark. A selection: hits, their analogues and other compounds. The true share with any hit is near 6.2%. Calls follow the shape of the dose curve; as a rule, active = well fitted curve in the direction sought with a large enough effect; inconclusive = small, poorly fitted or top-dose-only effect, or another doubt; inactive = no such curve, though single readings can be large; an effect the other way counts as inactive or inconclusive. Potency is read from the fitted curve at half-maximal effect.

SMILES | KB-3-1 tox | HT1080NT lethal | KB-V1 MDR tox | HT1080 IDH1KD tx | S2 tox | ATXN2 expr inh
O=C(c1cc2c(s1)-c1ccccc1OC2)N1CCC2(CC1)OCCO2 | i | ? | 13µM* | ? | i | 9.3%
CCOC(=O)c1c(-n2c(C)cc(C=C3C(=O)NC(=S)NC3=O)c2C)sc2c1CCCC2 | ? | ? | i | ? | 22.4µM* | 20µM*
COc1ccc(-n2c(O)c(/C(C)=N/N3CCCCCC3)c(=O)[nH]c2=O)cc1 | i | 2.1% | i | 4.3% | i | 20.3%
COc1cc(CCN)cc(OC)c1OC | · | · | · | · | i | 4.2%[116 µM]
O=C(CN1CCCC2CCCCC21)c1ccc(I)cc1 (stereo not given) | i | · | i | · | · | ·
C[C@@H]1[C@@H]2Cc3ccc(O)cc3[C@@]1(C)CCN2CCc1ccccc1 | · | · | · | · | i | ·
O=C([O-])c1ccc(-[n+]2c(-c3ccccc3)cc(-c3ccccc3)cc2-c2ccccc2)cc1 | i | ? | i | 3.5% | i | 5.7%
CCOC(=O)C1(c2ccccc2)CCCN(C)CC1 (stereo not given) | · | · | · | · | i | ·
COC(=O)C12OCC34C(CC5C(C)=C(O)C(=O)CC5(C)C3C(O)C1O)OC(=O)C(OC(=O)/C=C(\C)C(C)C)C24 (stereo not given) | 0.184µM* | ? | 3.26µM* | 0.0259µM* | ? | -63.2%
C/C=C1\C[N@@+]2(C)CC[C@@]34C(=C(C=O)[C@H]1C[C@H]32)Nc1ccccc14 | · | · | · | · | i | ·
C[N+](C)(C)CCCCCCCCCC[N+](C)(C)C | i | ? | i | 14.4% | i | 5.6%
Cc1cc(O)c2c(c1)C(=O)C13C(=C2O)C(=O)[C@H]2[C@@H](O)[C@@H]1[C@H]1[C@H](O)[C@@H]3C(=O)C3=C(O)c4c(O)cc(C)cc4C(=O)C312 (stereo not given in full) | 9.2µM* | 0.581µM* | i | 5.17µM* | ? | 4.2%
CC1=CC2/C=C(\C)CCC(O)C(O)/C=C/C(=O)C23C(=O)NC(CC(C)C)C3C1C (stereo not given) | 4.61µM* | 11.6µM* | ? | 7.31µM* | · | ?
O=c1[nH]/c(=C\c2ccc(N(CCCl)CCCl)cc2)c(=O)[nH]/c1=C\c1ccc(N(CCCl)CCCl)cc1 | ? | · | i | · | · | ·
O=S(=O)(F)Cc1ccccc1 | · | · | · | · | · | 29.8%
Cc1cc(-n2c(/C=C/c3ccc(Br)s3)nc3ccccc3c2=O)ccc1Br | i | · | ? | · | · | ·
C[C@H]1CCCC(=O)CCC/C=C/c2cc(O)cc(O)c2C(=O)O1 | i | 0.4% | 16.4µM* | 6.2% | ? | ?
C=CCn1c(O)c(C(CC)=Nc2ccc(NC(C)=O)cc2)c(=O)[nH]c1=O | i | 1.2% | i | 13.4% | i | -5.3%
COC(=O)C(O)(c1ccc(NC(=S)NC(=O)c2ccc(Cl)cc2Cl)cc1)C(F)(F)F (stereo not given) | ? | -19.0% | 18.4µM* | -9.2% | i | -6.1%
O=C(NCNC(=O)N[C@H]1C(=O)NC(=O)N1CO)N[C@H]1C(=O)NC(=O)N1CO | · | · | · | · | i | ·
CCCNC(=O)c1cc2c(c(-c3cccc(-c4cc5ccccc5o4)c3)n1)[C@@H](CCO)N(C(=O)NC(C)C)C2 | ? | ? | 18.4µM* | ? | ? | 0.0%
COc1ccc(-[n+]2c(-c3ccccc3)cc(-c3ccccc3)cc2-c2ccccc2)cc1 | 7.31µM* | 8.2µM* | i | 7.31µM* | ? | ?
Cc1oc(-c2ccccc2F)nc1CS(=O)(=O)CC(=O)N1CCN(c2cccc(C(F)(F)F)c2)CC1 | i | · | i | · | ? | ?
C[C@]12C[C@H]3S[C@H]3C[C@@H]1CC[C@@H]1[C@@H]2CC[C@]2(C)[C@@H](O)CC[C@@H]12 | · | · | · | · | i | ·
CCOc1ccc(N(C(C)C(=O)Nc2cc(Cl)ccc2OC)S(C)(=O)=O)cc1 (stereo not given) | 3.66µM* | · | ? | · | ? | -17.8%
